# Potency and affinity values are given separately.
# How the values were obtained:
# Staphylococcus aureus = conditions: Concentration 32 ug.mL-1;; ASSAY_TEST Inhibition of Bacterial Growth; detection method Absorption (OD600); MEDIA CAMHB; plate type 384well; NBS; CORNING #3640; time 18 hr
# Escherichia coli = conditions: Concentration 32 ug.mL-1;; ASSAY_TEST Inhibition of Bacterial Growth; detection method Absorption (OD600); MEDIA CAMHB; plate type 384well; NBS; CORNING #3640; time 18 hr
SMILES,Inhibition (Staphylococcus aureus) [%],Inhibition (Escherichia coli) [%]
O=c1n(Cc2ccccc2F)nc2ccc(S(=O)(=O)N3CCCCCC3)cn12,2.98,-8.1
Cc1ccc(Cl)cc1NC(=O)CSc1nnc2n(CC3CCCO3)c(=O)c3sccc3n12 (stereo not given),8.22,-0.5
COc1ccc(-c2cc3c4nn(CC(=O)Nc5ccccc5Cl)c(=O)n4ccn3n2)cc1,-2.84,-5.57
COc1ccc(Cn2nc3ccc(-c4ccc(Cl)cc4)nn3c2=O)cc1F,12.92,0.48
COc1ccccc1-n1ccn2c(SCC(=O)Nc3ccc4c(c3)OCO4)nnc2c1=O,7.67,-8.08
Cc1cccc(Oc2nccn3c(=O)n(CC(=O)NCCCc4ccccc4)nc23)c1C,9.48,-1.44
N#Cc1ccc(NC(=O)CSc2nnc3c4cc(-c5ccc(F)cc5)nn4ccn23)cc1,5.96,-4.2
COc1cc(OC)c(NC(=O)Cn2nc3ccc(-c4ccc(C)c(C)c4)nn3c2=O)cc1Cl,2.47,-7.33
COc1cccc(Sc2nc3ccccc3n3c(=O)n(CC(=O)Nc4c(C)cc(C)cc4C)nc23)c1,1.84,-6.13
Cc1ccc(CNC(=O)Cn2nc3c(N4CCN(c5ccccc5C)CC4)nccn3c2=O)cc1,4.45,-8.18
Cc1ccc(Sc2nccn3c(=O)n(CC(=O)Nc4ccccc4Br)nc23)c(C)c1,-0.81,-13.84
Cc1nnc2c(=O)n(CC(=O)Nc3cccc(F)c3)c3ccccc3n12,14.13,2.22
O=C(Cn1nc2c3sc(N4CCCC4)nc3ncn2c1=O)Nc1ccc(C(F)(F)F)cc1,13.19,-0.19
CCc1ccccc1Sc1nccn2c(=O)n(CC(=O)Nc3ccc(C)cc3)nc12,2.48,-9.52
CC(C)Cn1c(=O)c2ccc(C(=O)NC3CCCC3)cc2n2c(=O)n(CC(=O)NC3CCCCC3)nc12,-0.85,-0.58
Cc1ccc(C)c(NC(=O)Cn2nc3ccc(-c4ccc(C)c(C)c4)nn3c2=O)c1,-1.85,-17.07
O=c1n(Cc2nc(-c3ccc(F)cc3)no2)nc2ccc(-c3ccccc3)nn12,3.21,-3.67
Cc1c(Cl)cccc1-n1ccn2c(=O)n(Cc3cccc(Cl)c3)nc2c1=O,7.64,-4.76

SMILES,Inhibition (Staphylococcus aureus) [%],Inhibition (Escherichia coli) [%]
CCc1nnc2c(SCC(=O)Nc3cccc(OC)c3)nc3ccccc3n12,0.35,-7.16
CCc1ccc(Cn2c(=O)c3sccc3n3c(SCc4cccc(C(F)(F)F)c4)nnc23)cc1,5.26,-0.8
CCOC(=O)c1ccccc1NC(=O)Cn1nc2c(Sc3ccccc3)nccn2c1=O,8.61,-3.65
COc1cc(NC(=O)Cn2nc3c(Oc4ccccc4)nccn3c2=O)cc(OC)c1OC,13.24,1.16
CCCn1c(=O)c2sccc2n2c(=O)n(CC(=O)c3ccccc3)nc12,3.8,2.71
O=C(Cn1nc2ccc(-c3ccc(Cl)cc3)nn2c1=O)N1CCN(c2ccc(F)cc2)CC1,4.1,-5.18
Cc1cccc(CN(c2ccc(F)cc2)S(=O)(=O)c2ccc3nnc(C)n3c2)c1,5.07,-8.57
COc1cccc(CN(c2ccc(F)c(F)c2)S(=O)(=O)c2cccn3c(C)nnc23)c1,17.08,2.94
CCc1nnc2ccc(S(=O)(=O)N(Cc3cccc(OC)c3)c3cccc(F)c3)cn12,-0.28,-5.95
CC(C)CCn1c(=O)c2ccccc2n2c(=O)n(CC#N)nc12,16.96,1.73
Cc1ccc(-c2ccc3nnc(CCC(=O)NCc4ccc(C(F)(F)F)cc4)n3n2)cc1C,17.72,1.8
O=C1CCCN1c1ccc(Cn2nc3ccc(-c4ccccc4)nn3c2=O)cc1,-3.3,-6.97
COc1cccc(CNC(=O)CSc2nnc3c(=O)n(-c4cccc(OC)c4)ccn23)c1,1.1,0.96
COc1ccccc1-n1ccn2c(SCC(=O)N3CCN(c4ccccc4F)CC3)nnc2c1=O,13.15,-2.51
CCCCOc1ccc(-c2cc3c4nnc(SCC(=O)Nc5ccc(C)c(F)c5)n4ccn3n2)cc1,5.13,-2.67
Cc1ccc(Sc2ccc3nn(CC(=O)Nc4ccc(Br)c(C)c4)c(=O)n3n2)cc1,8.43,-6
COc1ccc(CNC(=O)CSc2nnc3c4cc(-c5ccc(C)cc5)nn4ccn23)cc1OC,5.65,-0.16

# Source: ChEMBL document CHEMBL4513146, “CO-ADD screening of Karazin Kharkiv National University (Ukraine) compounds”
